Compound activity as filed in PubChem.
Rows were chosen to be rich in hits. Some 3.1% of all compounds tested hit in one or more screens of this group.
dFosB act-1 – enhances mouse delta FosB homodimer DNA binding. P13346. purified delta FosB, TAMRA-CDK5 oligo fluorescence polarization; percent of positive-control signal above neutral wells. activation, % at 25 µM. hit rate 0.99% among 340,000;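 active = mean activation above about 17%, with every replicate also reaching it, limit read from the data, passing the limit was not always enough; inconclusive = only one of the two conditions met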
Target sequence (P13346 whole entry, looked up): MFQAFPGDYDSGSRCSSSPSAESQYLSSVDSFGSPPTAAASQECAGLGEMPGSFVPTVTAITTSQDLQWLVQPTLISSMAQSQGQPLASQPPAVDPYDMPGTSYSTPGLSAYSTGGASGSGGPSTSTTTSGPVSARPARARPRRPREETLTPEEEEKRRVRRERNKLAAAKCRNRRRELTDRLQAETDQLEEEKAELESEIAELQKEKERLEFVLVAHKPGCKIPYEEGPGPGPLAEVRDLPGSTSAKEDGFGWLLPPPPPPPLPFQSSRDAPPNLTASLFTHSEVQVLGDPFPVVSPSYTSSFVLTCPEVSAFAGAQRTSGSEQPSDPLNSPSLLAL
DENV2 CPE rescue – inhibitors of DENV2 cytopathic effect; DENV2-infected cells, cytopathic effect rescue, plate reader; CPE inhibition, % at 9.99 µM; hit rate 1.7% among 350,000; AID 651640; in the data active = CPE inhibition above about 20%, passing the limit was not always enough; inconclusive = no clear call, values can overlap the other calls; tested in BHK-21 cells;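 also: 0% = median of neutral control wells and 100% = median of positive control wells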
RAD52 inh – blocks human RAD52 DNA annealing; hit rate 0.46% among 360,000; recombinant RAD52 DNA annealing, FRET fluorescence; inhibition, % at 18.7 µM; P43351;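 active = every replicate showing at least 50% inhibition; inconclusive = mean inhibition at least 50% but not in every replicate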
RAD54 inh – blocks human RAD54 Holliday junction branch migration | inhibition, % at 10.4 µM | FAM/BHQ fluorescence | Q92698 | hit rate 0.14% among 360,000;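 active = mean normalized replicate activity at least 40 and at least half of replicates scoring 40 or more; inconclusive = only one of the two criteria met; inactive = mean below 40 and under half of replicates reaching 40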;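 also: 0% = median of neutral control wells and 100% = median of positive control wells; inhibitors cause a drop in the FAM fluorescence signal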
GSIS activator – GLuc luminescence reporter in INS-1E cells, primary screen for activators of glucose-dependent secretion of insulin; INS-1E GLuc reporter insulin secretion, 2-3 h; activation, % at 16.6 µM; hit rate 0.61% among 370,000; AID 743287;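 active = lowest replicate activation of at least 40%, so every replicate reaches that level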;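 also: 0% = median of neutral control wells and 100% = median of IBMX positive control wells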
AF4-AF9 inh – MLL-AF4/AF9 protein interaction inhibition; hit rate 0.47% among 350,000; P42568; AlphaScreen, biotin-AF4 peptide binding to FLAG-AF9; inhibition, % at 10 µM;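 active = every replicate reaching a set inhibition limit, whatever the replicate mean, cut at about 25% in these data; inconclusive = mean inhibition reaches that limit but some replicates miss it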;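 also: 0% = plate neutral control median and 100% = total signal loss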
dFosB act-2 – activators of mouse delta FosB homodimer DNA binding. shares compounds with dFosB act-1. purified delta FosB, TAMRA-CDK5 oligo fluorescence polarization; normalised: neutral wells 0, positive control 100. activation, % at 24.9 µM. 2,400 tested, under 10 active. AID 588690;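 active = highest replicate activation at or above 34% and every replicate reaching that threshold; inconclusive = meets only one of the two criteria; inactive = meets neither criterion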;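 also: higher polarization means more probe DNA bound by delta FosB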
* = called active by the depositor; ? = inconclusive; . = no result given.

SMILES	dFosB act-1	DENV2 CPE rescue	RAD52 inh	RAD54 inh	GSIS activator	AF4-AF9 inh	dFosB act-2
COc1ccc(C(CNC(=O)COc2ccccc2C)N2CCCCC2)cc1 (stereo not drawn)	-3.7	-7.0	-7.5	-6.9	21.3	1.5	.
CCN(C(=O)COC(=O)COc1ccc2c(c1)CCC2)c1c(N)n(Cc2ccccc2)c(=O)[nH]c1=O	24.5*	10.4	-4.5	-0.1	-13.3	11.0	-0.9
O=C(Cc1ccccc1)NNC1CC(=O)N(c2ccc(Cl)cc2)C1=O (stereo not drawn)	-1.4	10.2	-9.0	1.0	-9.2	-0.7	.
COc1ccc2c3c(n(C)c2c1)[C@H](CO)N(Cc1ccc2c(c1)OCO2)CC31CN(C(C)=O)C1	.	14.6	.	.	14.7	0.3	.
COc1ccc(-c2ccccc2[C@@H]2[C@@H](C#N)N(C(=O)c3cccnc3)[C@@H]2CO)cc1	.	.	.	.	-0.2	.	.
COc1ccc(C(=O)Nc2ccccc2-c2nnn(CC(N)=O)n2)cc1	43.7*	-5.6	0.3	0.0	29.7	-4.4	3.5
C[C@H](CO)N1C[C@H](C)[C@H](CN(C)S(=O)(=O)c2ccccc2)Oc2ccc(NC(=O)Nc3ccccc3)cc2CC1=O	.	13.6	10.4	-1.0	-16.5	-7.2	.
COc1cc(C(=O)NCc2ccc(S(N)(=O)=O)cc2)ccc1OCC(=O)Nc1cccc(C(F)(F)F)c1	16.6*	-1.6	4.0	.	5.5	-0.9	0.9
CCCCCCSc1cccc(-c2nc3ccc(C)cn3c2NC2CCCCC2)c1	-6.2	-5.9	-11.1	6.3	6.3	-0.2	.
COc1ccc(N2C(=O)CC(NNC(=O)c3ccc(Br)s3)C2=O)cc1 (stereo not drawn)	45.5*	-5.2	-10.6	.	4.6	-3.2	-2.4
Cc1cc2oc(C(=O)Nc3nonc3C)c(C)c2cc1C	20.0*	2.8	-8.4	2.9	10.8	0.9	2.3
C[C@@H]1CCCCO[C@@H](CN(C)S(=O)(=O)c2ccc(F)cc2)[C@@H](C)CN([C@H](C)CO)C(=O)c2cc(NS(=O)(=O)c3ccccc3)ccc2O1	.	-3.0	0.1	-5.7	-6.1	-2.3	.
O=C1CC(C(=O)Nc2ccc(Cl)c(Cl)c2)S/C(=N\N=C\c2ccco2)N1 (stereo not drawn)	31.8*	5.3	-16.1	.	-6.2	-3.2	0.3
CO[C@@H]1CN(C)C(=O)c2cc(NS(=O)(=O)c3ccccc3F)ccc2OC[C@@H](C)NC[C@@H]1C	.	-0.9	0.4	2.1	10.5	-2.5	.
Cc1ccc(-c2nnc(-c3cccnc3)o2)cc1	-10.1	-3.2	-12.5	-1.2	-7.7	-0.7	.
COc1ccc(-c2cc(C(=O)Nc3nc4ccccc4s3)c3ccccc3n2)cc1OC	65.2*	-15.2	-27.3	.	-0.4	-1.5	?
N#Cc1cc2c(nc1SCC(=O)Nc1sc3c(c1C#N)CCC3)CCCC2	0.1	.	.	-10.0	.	.	.
COCC(=O)N[C@H]1CC[C@H](CC(=O)NCc2ccc(Cl)cc2)O[C@@H]1CO	.	-1.9	-0.8	0.7	-0.6	-1.2	.
CCS(=O)(=O)NCC[C@@H]1CC[C@@H](NC(=O)Nc2ccccc2)[C@H](CO)O1	.	.	-5.5	0.1	-7.3	-2.9	.
O=C(CNC(=O)c1ccc(-c2ccccc2)cc1)Nc1ccc(S(=O)(=O)Nc2ncccn2)cc1	24.5*	5.7	-33.1	-6.0	1.6	6.3	4.1
COc1cccc(-c2cc(NC=O)c3ncc(-c4cccc(C(=O)N(C)C)c4)n3c2)c1	.	-2.5	-70.1	7.4	.	0.2	.
CCCNC(=O)N1[C@H](CNC(=O)c2ccccc2)[C@@H](c2ccccc2)[C@@H]1CO	.	-5.3	-14.4	4.1	-2.7	0.7	.
COc1ccc(S(=O)(=O)N2CCN(c3nc(-c4cccnc4)nc4ccccc34)CC2)cc1	17.8*	5.1	-60.8	3.0	-38.7	-2.5	-1.1
CCOc1ccc(CCN2C(=S)N([C@@H](CC(C)C)CN3CCCC3CN3C(=S)NC[C@@H]3Cc3ccc(O)cc3)C[C@@H]2CC(C)C)cc1 (stereo partly drawn)	25.5*	-12.5	-23.1	10.0	-4.3	1.8	5.4
O=C(COC(=O)c1cc([N+](=O)[O-])ccc1NCCO)Nc1cccc(S(=O)(=O)N2CCCC2)c1	30.6*	0.5	-15.7	9.3	-1.3	-21.5	1.4
SMILES	dFosB act-1	DENV2 CPE rescue	RAD52 inh	RAD54 inh	GSIS activator	AF4-AF9 inh	dFosB act-2
COc1ccccc1CN1C[C@@H](C)[C@@H](OC)CN(C)C(=O)c2cc(NC(C)=O)ccc2OC[C@@H]1C	.	?	3.9	-0.7	4.4	2.5	.
O=C(Cc1ccccc1)Nc1nnc(SCC(=O)NC2CCCC2)s1	-6.4	-4.0	10.8	.	-18.0	2.5	.
CC(C)[C@H](C)NC(=O)N(C)C[C@H]1OCc2ccccc2-c2c(n(C)c3ccccc23)C(=O)N([C@H](C)CO)C[C@H]1C	.	-1.8	-0.9	-5.7	24.5	-2.8	.
CCc1ccc(Nc2n[n+](-c3ccccc3)c(-c3ccc(SC)cc3)s2)cc1	31.3*	1.8	47.5	-4.2	11.2	6.1	-0.5
C[C@H]1CN([C@@H](C)CO)C(=O)Cc2cc(NC(=O)Nc3cccc4ccccc34)ccc2O[C@H]1CN(C)S(C)(=O)=O	.	-2.9	3.1	2.7	-8.1	2.1	.
CCCNC(=O)N(C)C[C@H]1Oc2cc(C#CC3CC3)ccc2S(=O)(=O)N([C@H](C)CO)C[C@H]1C	.	12.9	4.1	7.3	-12.9	-0.3	.
Cc1noc(C)c1NC(=O)Nc1ccc2c(c1)C(=O)N([C@@H](C)CO)C[C@@H](C)[C@H](CN(C)C(=O)Nc1ccc(F)cc1)OCCCC[C@H](C)O2	.	-3.2	3.2	9.6	-13.8	-3.6	.
C[C@@H]1CN([C@@H](C)CO)C(=O)Cc2cc(NC(=O)Cn3cnnn3)ccc2O[C@H]1CN(C)S(=O)(=O)c1ccc(F)cc1	.	1.3	-4.1	1.2	21.1	0.6	.
CCc1nonc1NC(=O)c1oc2ccc(F)cc2c1C	34.8*	2.3	-9.5	-15.8	4.2	-2.8	0.7
COc1ccc(-c2cc(C(=O)Nc3cc(C)nn3-c3ccccc3)no2)cc1	22.6*	.	.	-10.9	.	.	-2.7
Cc1cc(C)cc(NC(=O)CCc2nc3ccccc3[nH]2)c1	28.2*	.	.	-3.3	.	.	-1.2
CCc1cc2c(=O)[nH]c(Cc3ccc(OC)cc3)nc2s1	-6.9	-2.4	1.9	8.4	.	-7.4	.
O=C(C[C@H]1CC[C@H]2[C@@H](COC[C@H](O)CN2Cc2cccc(F)c2)O1)NCCc1ccncc1	.	-7.6	0.3	0.6	-1.5	-0.4	.
COc1cc(OC)cc(C(=O)Nc2ccccc2-c2nnn(CC(=O)Nc3cc(C)on3)n2)c1	95.0*	-4.1	-3.0	-5.8	9.0	-0.1	5.0
COc1ccc(S(=O)(=O)Nc2ccc3c(c2)C(=O)N([C@H](C)CO)C[C@@H](C)[C@H](CN(C)Cc2ccc4c(c2)OCO4)OCCCC[C@H](C)O3)cc1	.	-5.5	32.0	-1.7	-16.1	1.9	.
O=c1c(-c2c(O)cc(O)c3c2O[C@H](c2ccc(O)cc2)CC3)c(-c2ccc(O)cc2)oc2cc(O)cc(O)c12	30.8*	.	.	-28.9	.	.	7.3
Cc1sc(NC(=O)CSc2nnc(COc3ccc(Cl)cc3)n2C)c(C#N)c1C	22.3*	.	.	.	26.0	.	2.2
